A short description of assay [1]: NCI Yeast Anticancer Drug Screen. Data for the rad50 strain (AID 155).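 Also: 0% = growth of vehicle-only cultures of the same strain.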 The conditions noted are these: S. cerevisiae rad50 strain growth inhibition, active compounds read high. An outline of the steps:
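Compounds were tested on a yeast strain with an engineered DNA damage repair alteration; the reported value is growth inhibition normalised to vehicle treatment.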

Assay [2] can be described thus: NCI Yeast Anticancer Drug Screen. Data for the mec2-1 strain (AID 157). Conditions: S. cerevisiae mec2-1 strain, active compounds read high. In outline:
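Using mec2-1 yeast: add compound, measure growth, express inhibition versus vehicle-treated cultures.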

Assay [3] is described as follows: NCI Yeast Anticancer Drug Screen. Data for the sgs1 mgt1 strain (AID 161).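 Also: 0% = growth of cultures given vehicle only.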 The conditions noted are these: S. cerevisiae sgs1 mgt1 strain, active compounds read high. In outline:
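Compounds are added to genetically altered yeast, and growth is compared with cultures given vehicle alone to give percent inhibition.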

The nature of assay [4]: NCI Yeast Anticancer Drug Screen. Data for the cln2 rad14 strain (AID 165).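 Also: 0% = growth equal to vehicle treated cultures.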 Conditions: S. cerevisiae cln2 rad14 strain, active compounds read high. In outline:
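Yeast strain cln2 rad14, bearing defects in cell cycle control and DNA repair, serves as the test system; values reflect growth inhibition compared with vehicle.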

Assay [5] in a line: NCI Yeast Anticancer Drug Screen. Data for the bub3 strain (AID 167). The conditions noted are these: S. cerevisiae bub3 mutant strain, active compounds read high. An outline of the steps: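 Growth of a checkpoint-deficient yeast mutant is measured after compound exposure. Values represent inhibition relative to vehicle.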
Assay [6] can be described thus: NCI Yeast Anticancer Drug Screen. Data for the mlh1 rad18 strain (AID 175). The conditions noted are these: S. cerevisiae mlh1 rad18 strain growth inhibition, active compounds read high. An outline of the steps:
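Steps: expose repair-defective yeast to compound; measure growth; express inhibition against vehicle-treated controls.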

Where [7] appears, read: at 5.0 µM (retest, dose inferred, filed as 0.5).
The mark [8] stands for this setting: at 50.0 µM (retest, dose inferred, filed as 5.0).

This is part of a sample that, as a whole, favours compounds with a hit. Of some 79,000 tested, about 15% had one in any assay. Values without a mark were called inactive. Calls of active or inactive are those of the source. Rule as the data show it: active = growth inhibition above about 70%; inactive = the rest.

With `Cc1cc(N2C(=O)CSC2=S)ccc1Cl`, the growth inhibition in assay [1] (setting [7]) was -3%; in assay [1] (setting [8]), 1%; in assay [1] (at 50.0 µM), 61.1%; in assay [2] (setting [7]), -4%; in assay [2] (setting [8]) it was -2%; in assay [2] (at 50.0 µM), 21.9%. For the same compound, the growth inhibition in assay [3] (setting [7]) is -2%; in assay [3] (setting [8]), 8%; in assay [3] (at 50.0 µM), 79.2% (active); in assay [4] (setting [7]), -2%; in assay [4] (setting [8]), -17%; in assay [4] (at 50.0 µM) it was 12.8%. For the same compound, the growth inhibition in assay [5] (setting [7]) is -6%; in assay [5] (setting [8]) it was -1%; in assay [5] (at 50.0 µM), 7.95%; in assay [6] (setting [7]), -6%; in assay [6] (setting [8]) it was 0%; in assay [6] (at 50.0 µM) it was 51.2%.

In the case of `O=S(=O)(O)c1cc2ccccc2c(O)c1N=Nc1ccccc1`, the growth inhibition is 1% in assay [1] (setting [7]); 97% (active) in assay [1] (setting [8]); -33.1% in assay [1] (at 50.0 µM); -1% in assay [2] (setting [7]); 98% (active) in assay [2] (setting [8]); -16% in assay [2] (at 50.0 µM). Moreover, the growth inhibition was 1% in assay [3] (setting [7]); 98% (active) in assay [3] (setting [8]); -3.25% in assay [3] (at 50.0 µM); -16% in assay [4] (setting [7]); 97% (active) in assay [4] (setting [8]); 31.1% in assay [4] (at 50.0 µM). The growth inhibition was -1% in assay [5] (setting [7]); 98% (active) in assay [5] (setting [8]); -0.1% in assay [5] (at 50.0 µM); 2% in assay [6] (setting [7]); 98% (active) in assay [6] (setting [8]); 7.6% in assay [6] (at 50.0 µM).

As to `NC(=O)NN=C1CSSC1`, the growth inhibition is 7% in assay [1] (setting [7]); 48% in assay [1] (setting [8]); 96.2% (active) in assay [1] (at 50.0 µM); 4% in assay [2] (setting [7]); 23% in assay [2] (setting [8]); 76.5% (active) in assay [2] (at 50.0 µM). For the same compound, the growth inhibition in assay [3] (setting [7]) is 3%; in assay [3] (setting [8]) it was 34%; in assay [3] (at 50.0 µM), 58%; in assay [4] (setting [7]), -9%; in assay [4] (setting [8]) it was -6%; in assay [4] (at 50.0 µM) it was -3.8%. The growth inhibition in assay [5] (setting [7]) is 1%; in assay [5] (setting [8]) it was 2%; in assay [5] (at 50.0 µM), 77.8% (active); in assay [6] (setting [7]) it was -1%; in assay [6] (setting [8]), 72% (active); in assay [6] (at 50.0 µM) it was 94.2% (active).

Turning to `COc1ccc(OC)c(N=Nc2c(C)[nH]n(C(N)=S)c2=O)c1`, the growth inhibition in assay [1] (setting [7]) is -6%; in assay [1] (setting [8]), 47%; in assay [1] (at 50.0 µM), 79.3% (active); in assay [2] (setting [7]), -3%; in assay [2] (setting [8]), 34%; in assay [2] (at 50.0 µM), 19%. Moreover, the growth inhibition in assay [3] (setting [7]) is 7%; in assay [3] (setting [8]), 34%; in assay [3] (at 50.0 µM), 80.7% (active); in assay [4] (setting [7]), -2%; in assay [4] (setting [8]), 27%; in assay [4] (at 50.0 µM) it was 10.6%. Further, the values for the growth inhibition in assay [6] (setting [7]), in assay [6] (setting [8]) and in assay [6] (at 50.0 µM) were 11%, 25% and 66.7%, respectively.

Turning to `C/C(=N\NC(=S)N1CCN(Cc2ccccc2)CC1)c1ccccn1`, the growth inhibition in assay [1] (setting [7]) was 23%; in assay [1] (setting [8]), 76% (active); in assay [1] (at 50.0 µM), 90.3% (active); in assay [2] (setting [7]), 23%; in assay [2] (setting [8]) it was 85% (active); in assay [2] (at 50.0 µM), 88.8% (active). Further, the growth inhibition in assay [3] (setting [7]) is 12%; in assay [3] (setting [8]), 80% (active); in assay [3] (at 50.0 µM) it was 31.2%; in assay [4] (setting [7]) it was 8%; in assay [4] (setting [8]) it was 73% (active); in assay [4] (at 50.0 µM) it was -14.7%. Besides, the growth inhibition in assay [5] (setting [7]) was 31%; in assay [5] (setting [8]), 96% (active); in assay [5] (at 50.0 µM) it was 11.7%; in assay [6] (setting [7]), 15%; in assay [6] (setting [8]) it was 74% (active); in assay [6] (at 50.0 µM), 81.6% (active).

As to `CCCNC(=O)OCc1ccc(NCCN(CC)CC)c2c(=O)c3ccccc3sc12`, the growth inhibition in assay [1] (setting [7]) is 10%; in assay [1] (setting [8]), 17%; in assay [1] (at 50.0 µM) it was 69%; in assay [2] (setting [7]), -7%; in assay [2] (setting [8]), -6%; in assay [2] (at 50.0 µM) it was -24%. Moreover, the growth inhibition is -4% in assay [3] (setting [7]); 16% in assay [3] (setting [8]); -8.85% in assay [3] (at 50.0 µM); 13% in assay [4] (setting [7]); 17% in assay [4] (setting [8]); 9.95% in assay [4] (at 50.0 µM). Moreover, the growth inhibition in assay [6] (setting [7]) was 3%; in assay [6] (setting [8]), 2%; in assay [6] (at 50.0 µM), 1.05%.

On to `Cc1c2c(c(O)c3c(O)cccc13)C(=O)C1(O)C(=O)C(C(N)=O)C(O)C(N(C)C)C1C2` (stereo unspecified), for which the growth inhibition was 27% in assay [1] (setting [7]); 99% (active) in assay [1] (setting [8]); 65.7% in assay [1] (at 50.0 µM); 82% (active) in assay [2] (setting [7]); 100% (active) in assay [2] (setting [8]); 99.2% (active) in assay [2] (at 50.0 µM). The growth inhibition was -90% in assay [3] (setting [7]); 100% (active) in assay [3] (setting [8]); 58% in assay [3] (at 50.0 µM); 66% in assay [4] (setting [7]); 99% (active) in assay [4] (setting [8]); 98.7% (active) in assay [4] (at 50.0 µM). Moreover, the growth inhibition is 61% in assay [5] (setting [7]); 99% (active) in assay [5] (setting [8]); 98.6% (active) in assay [5] (at 50.0 µM); 70% (active) in assay [6] (setting [7]); 99% (active) in assay [6] (setting [8]); 99.1% (active) in assay [6] (at 50.0 µM).

As to `NS(=O)(=O)c1ccc(NC(=S)/N=C\C(C(=O)c2ccccc2)=C(\O)c2ccccc2)cc1`, the growth inhibition in assay [1] (setting [7]) is 7%; in assay [1] (setting [8]), 12%; in assay [1] (at 50.0 µM), 6.9%; in assay [2] (setting [7]), -2%; in assay [2] (setting [8]), -15%; in assay [2] (at 50.0 µM), 1.7%. Moreover, the growth inhibition was 0% in assay [3] (setting [7]); -5% in assay [3] (setting [8]); 9.8% in assay [3] (at 50.0 µM); -19% in assay [4] (setting [7]); -18% in assay [4] (setting [8]); 41.5% in assay [4] (at 50.0 µM). In addition, the growth inhibition was 3% in assay [5] (setting [7]); 8% in assay [5] (setting [8]); 8.15% in assay [5] (at 50.0 µM); 10% in assay [6] (setting [7]); -7% in assay [6] (setting [8]); 2.15% in assay [6] (at 50.0 µM).

For the compound `Nc1nc2nc(I)[nH]c2c(=O)[nH]1`, the growth inhibition in assay [1] (setting [7]) was -4%; in assay [1] (setting [8]), -4%; in assay [1] (at 50.0 µM), 4.8%; in assay [2] (setting [7]), -13%; in assay [2] (setting [8]) it was -16%; in assay [2] (at 50.0 µM), -2.5%. Besides, the growth inhibition in assay [3] (setting [7]) is 10%; in assay [3] (setting [8]), 9%; in assay [3] (at 50.0 µM), -5.25%; in assay [4] (setting [7]) it was -8%; in assay [4] (setting [8]) it was -4%; in assay [4] (at 50.0 µM), 30.3%. Also, the growth inhibition in assay [6] (setting [7]) was -9%; in assay [6] (setting [8]), -2%; in assay [6] (at 50.0 µM) it was 10.9%.

As to `CCN(CC)CCOC(=O)Cc1cccc2c(=O)cc(-c3cccs3)oc12`, the growth inhibition is 18% in assay [1] (setting [7]); 17% in assay [1] (setting [8]); 18.7% in assay [1] (at 50.0 µM); 9% in assay [2] (setting [7]); 16% in assay [2] (setting [8]); -9.35% in assay [2] (at 50.0 µM). Moreover, the growth inhibition in assay [3] (setting [7]) was 14%; in assay [3] (setting [8]) it was 18%; in assay [3] (at 50.0 µM), -16.4%; in assay [4] (setting [7]), 17%; in assay [4] (setting [8]), 17%; in assay [4] (at 50.0 µM), 8.25%. The growth inhibition is 4% in assay [5] (setting [7]); 14% in assay [5] (setting [8]); -20.6% in assay [5] (at 50.0 µM); 10% in assay [6] (setting [7]); 16% in assay [6] (setting [8]); -36% in assay [6] (at 50.0 µM).
